Screening results as filed in PubChem BioAssay.
Shown are actives, neighbours in structure and some others; about 4.3% of the full set was active somewhere.
NR3A LBD binder – binders of NR3A ligand-binding domain, primary screen, biophysical, differential scanning fluorimetry, uHTS | Glutamate receptor ionotropic, NMDA 3A (GRIN3A) ligand-binding domain | NR3A LBD differential scanning fluorimetry, Tm shift; 0% = protein alone, 100% = glycine-bound protein | Tm shift relative to glycine control, % at 25 µM | 340,000 tested, 2.5% active;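 active = melting temperature shift of at least 10% of the positive control shift, at one fixed dose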
rCAG binder – binders of r(CAG) RNA repeats, primary screen, biochemical, fluorescence. inhibition, % at 3 µM. r(CAG) RNA repeat, TO-PRO-1 dye displacement fluorescence. AID 651821, 2012. 370,000 tested, 1.3% active;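 active = inhibition above the plate cutoff, the mean of all test compounds on that plate plus 3 SD, cut at about 35% in these data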;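 note: higher means more dye released from RNA so lower well fluorescence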
FAS-TE inh – FAS thioesterase domain inhibitors, primary screen, biochemical, fluorescence intensity, uHTS; Fatty acid synthase (Homo sapiens), P49327; AID 602261, 2012; recombinant FAS-TE, OMFH fluorogenic substrate, fluorescence endpoint; 360,000 tested, 0.67% active; inhibition, % at 15 µM;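 active = compounds whose normalised, plate-corrected inhibition of enzyme fluorescence in the single-dose primary screen is 50% or more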
NadD inh – inhibitors of S. aureus NadD, primary screen, biochemical, colorimetric, uHTS; Nicotinate-nucleotide adenylyltransferase NadD (Staphylococcus aureus N315); purified NadD enzyme, colorimetric absorbance read-out; inhibition, % at 20 µM; 360,000 tested, 0.78% active; AID 602399, 2012; in the data active = inhibition above about 26%
A number is an active result.

CCS(=O)(=O)C1=NSC2=NC(=O)/C(=C\c3ccc(OC(=O)c4ccco4)c(OC)c3)C(=N)N21 was read as NR3A LBD binder inactive, rCAG binder inactive, FAS-TE inh inactive and NadD inh inactive.
For O=S1(=O)c2ccc(N3CCN(Cc4ccccc4F)CC3)cc2Oc2ccccc2CN1Cc1cn(Cc2cccc(F)c2)nn1 the results were rCAG binder inactive.
`COc1ccccc1Cc1c(-c2cccc(Br)c2)nc2ccc(C)cn12` gave rCAG binder inactive.
`N#CC1C(=O)c2ccccc2C1c1ccccc1` (centres undefined) gave NR3A LBD binder 20, rCAG binder inactive, FAS-TE inh inactive and NadD inh inactive.
`CCc1cccc(NC(=O)CCS(=O)(=O)c2cc3c(cc2C)NC(=O)CO3)c1` gave NR3A LBD binder inactive, rCAG binder inactive, FAS-TE inh inactive and NadD inh inactive.
For COc1ccccc1NC(=O)Nc1nc2ccc(S(N)(=O)=O)cc2s1 the results were NR3A LBD binder 20.1, rCAG binder inactive, FAS-TE inh inactive and NadD inh inactive.
`COC(=O)c1sc(NC(=O)/C=C/c2ccc(C)cc2)nc1C` gave NR3A LBD binder 23, rCAG binder inactive, FAS-TE inh inactive and NadD inh inactive.
COc1ccc(NC(=O)c2cccc(N3C(=O)C4C5C=CC(C6CC56)C4C3=O)c2)cc1 (centres undefined) was read as NR3A LBD binder 23, rCAG binder inactive, FAS-TE inh inactive and NadD inh inactive.
Screening Cc1nc(C)c(-c2csc(Nc3cccc(O)c3)n2)s1 returned NR3A LBD binder 20, rCAG binder inactive, FAS-TE inh inactive and NadD inh inactive.
`O=[N+]([O-])c1ccc(/C=N/Nc2ccc3ccccc3c2)o1` gave NR3A LBD binder 21, rCAG binder inactive, FAS-TE inh inactive and NadD inh inactive.
C=CCN1[C@@H](C)COc2cccc(F)c2S1(=O)=O was read as rCAG binder inactive.
Screening O=C(Nn1c(-c2ccncc2)nc2ccccc2c1=O)c1ccc(Br)cc1 returned NR3A LBD binder inactive, rCAG binder inactive, FAS-TE inh inactive and NadD inh inactive.
O=S(=O)(NCC(Nc1ccccc1)c1ccccc1)c1ccc(Cl)cc1 (centres undefined) was read as NR3A LBD binder 17.1, rCAG binder inactive, FAS-TE inh inactive and NadD inh inactive.
`Cc1cccc(N(Cc2ccccc2)C(=O)CCl)c1` gave NR3A LBD binder inactive, rCAG binder inactive, FAS-TE inh inactive and NadD inh inactive.
CCN1CCc2c(C#N)c(N3CCOCC3)nc(N3CCOCC3)c2C1 was read as NR3A LBD binder 27.3, rCAG binder inactive, FAS-TE inh inactive and NadD inh inactive.
Screening CCN(CC)S(=O)(=O)c1ccc(N2CCCC2)c(NS(=O)(=O)c2ccccc2)c1 returned NR3A LBD binder 16, rCAG binder inactive, FAS-TE inh inactive and NadD inh inactive.
For CCOc1ccc(S(=O)(=O)Nc2ccc(C(=O)NN)cc2)cc1 the results were NR3A LBD binder inactive, rCAG binder inactive, FAS-TE inh inactive and NadD inh inactive.
Screening Cc1ccccc1CC(=O)N1CCC(n2nnc3ncccc32)CC1 returned rCAG binder inactive.
Screening COC(=O)c1cc2c(c3c4cc(F)ccc4n(C(=O)c4ccccc4)c13)C(=O)N(C1CCCCC1)C2 returned rCAG binder inactive.
`COc1ccc2[nH]cc(C=O)c2c1` gave NR3A LBD binder inactive, rCAG binder inactive, FAS-TE inh inactive and NadD inh inactive.
CCOC(=O)c1cccc(NC(=O)Nc2ccc(OCC)cc2)c1 was read as NR3A LBD binder 20, rCAG binder inactive, FAS-TE inh inactive and NadD inh inactive.
Screening CC(=O)CC[C@H]1CC[C@]2(CCCN(S(C)(=O)=O)C2)O1 returned rCAG binder inactive.
`COc1cc(/C=C2\SC(=S)N(N(C)c3ccccc3)C2=O)ccc1O` gave NR3A LBD binder inactive, rCAG binder inactive, FAS-TE inh inactive and NadD inh inactive.
`COc1ccccc1-c1csc(NC(=O)c2cc(-c3cccs3)nc3ccccc23)n1` gave NR3A LBD binder inactive, rCAG binder inactive, FAS-TE inh inactive and NadD inh inactive.
For C#Cc1cccc(OCC(C)CN2CCC(C(O)(c3ccccc3)c3ccccc3)CC2)c1 (centres undefined) the results were rCAG binder inactive.
O=C(Nc1cccc(Cl)c1)c1ccc2ncsc2c1 was read as NR3A LBD binder 33.8, rCAG binder inactive, FAS-TE inh inactive and NadD inh inactive.
Screening COc1ccccc1C1OC(c2cccc([N+](=O)[O-])c2)=NN1C(C)=O (centres undefined) returned NR3A LBD binder inactive, rCAG binder inactive, FAS-TE inh inactive and NadD inh inactive.
`C=CCn1c(COc2ccccc2)nnc1SCC(=O)Nc1ccc(S(=O)(=O)Nc2cc(C)nc(C)n2)cc1` gave rCAG binder inactive.
Screening CCCNC(=O)c1oc2ccc3c(c2c1C)C(=O)CC(C)(C)O3 returned NR3A LBD binder 633.1, rCAG binder inactive, FAS-TE inh inactive and NadD inh inactive.
CC(=N\Nc1ccc(Cl)cc1)/C(=N/O)C(=O)Nc1ccccc1 was read as NR3A LBD binder 23, rCAG binder inactive, FAS-TE inh inactive and NadD inh inactive.
Cc1nc2ccc(NC(=O)c3cc(F)cc(F)c3)cc2c(=O)[nH]1 was read as rCAG binder inactive.
For COC(=O)c1cc2c(c3c4ccccc4n(S(=O)(=O)c4cccc(C)c4)c13)C(=O)N(C)C2 the results were rCAG binder inactive.
COc1cc(/C=N/NC(=O)c2ccc3nc[nH]c3c2)ccc1O was read as NR3A LBD binder 26, rCAG binder inactive, FAS-TE inh inactive and NadD inh inactive.
`CCOC(=O)CC[C@@]1(C(=O)OCC)C[C@@H](CC(=O)N2CCSCC2)C(=O)N2CCCC=C21` gave rCAG binder inactive.
Cc1ccc(C)c(N(C(=O)Cn2nnc(-c3cccs3)n2)C(C(=O)NC2CCCC2)c2ccncc2)c1 (centres undefined) was read as NR3A LBD binder inactive, rCAG binder inactive, FAS-TE inh inactive and NadD inh inactive.
For COc1ccc(NC(=O)c2ccc3[nH]c(C)c(C)c3c2)cc1 the results were NR3A LBD binder 29.0, rCAG binder inactive, FAS-TE inh inactive and NadD inh inactive.
`COc1ccccc1NC(=S)NNC(=S)Nc1ccc(OC(F)F)cc1` gave NR3A LBD binder 31.9, rCAG binder inactive, FAS-TE inh inactive and NadD inh inactive.
Screening COc1ccc2nc(NC(=O)c3ccc(F)cc3)sc2c1 returned NR3A LBD binder 10.1, rCAG binder inactive, FAS-TE inh inactive and NadD inh inactive.
For CCC(C)c1ccc(C(C)NC(=S)NCc2ccc(F)cc2)cc1 (centres undefined) the results were NR3A LBD binder 13, rCAG binder inactive, FAS-TE inh inactive and NadD inh inactive.
`Cc1cccc(NC(=O)c2cc3c([nH]c4ccccc43)c(C)n2)c1C` gave NR3A LBD binder 14.0, rCAG binder inactive, FAS-TE inh inactive and NadD inh inactive.
Screening CC(=O)c1cccc(S(=O)(=O)N2CCCC(c3nc4c(nnn4Cc4ccc(C)cc4)c(=O)[nH]3)C2)c1 (centres undefined) returned NR3A LBD binder inactive, rCAG binder inactive, FAS-TE inh inactive and NadD inh inactive.
For Cc1ccc(NC(=O)CN2C(=O)S/C(=C\c3ccc(-c4cccc(C(=O)O)c4C)o3)C2=O)cc1C the results were NR3A LBD binder inactive, rCAG binder inactive, FAS-TE inh inactive and NadD inh 34.8.
